Test results published in PubChem BioAssay (NCATS).
Records with an inconclusive call do not appear. Where a call stands in place of a potency, no number is given. Activity calls are given as the source filed them. Calls come from the whole dose curve; as a rule, active = well fitted curve in the direction sought with a large enough effect; inconclusive = small, poorly fitted or top-dose-only effect, or another doubt; inactive = no such curve, though single readings can be large; an effect the other way counts as inactive or inconclusive.

Columns and labels:
[1] = qHTS of Trypanosoma Brucei Inhibitors: LOPAC Validation (AID 624147)
In short: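 In this concentration-response screen, enzyme-free wells defined baseline while DMSO plates tracked drift. Each reaction combined TbPYK, substrate, compound and 130 uM ADP for 45 min at room temperature. Kinase-Glo Plus luminescence gave the signal.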

[2] = qHTS of Nrf2 Activators: LOPAC Validation (AID 624149)
In short: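 Cells (AREc32_Fluc) are plated at 1000 per well in OPTI-MEM containing 5% FBS and left overnight. Compounds are pinned in and incubated 24 hr at 37 deg C, and firefly luciferase is detected with Steady-Glo.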

[3] = HTS Assay for Allosteric Antagonists of the Human D2 Dopamine Receptor: Hit Validation in HTRF (AID 624455); note: potency is the fitted concentration of half-maximal effect;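 note: stable D1 dopamine receptor cell line scored for blocking the D1 response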
In short: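 Inhibition of the D1-mediated response is measured by HTRF in cells that stably express the D1 dopamine receptor. Compounds reaching this step are hits from calcium-flux antagonism testing at EC80 dopamine in inducible Hek293 Trex D2 cells.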

[4] = Cytotoxicity counterscreen for NFkB agonists and antagonists (AID 624476);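 note: cells exposed to compound for 48 hours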
[5] = qHTS Assay for Identification of Small Molecule Agonists for NFkB Signaling Pathway. (AID 624478);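 note: compounds tested together with TNF alpha at its EC50 of 10 pM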
In short: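 Activators were sought in reporter cells stimulated at the TNF alpha EC50 (10 pM final). Compound and cytokine were co-incubated 5 hours at 37 C before beta-lactamase substrate detection by dual-emission fluorescence.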

[6] = molecular target: Glucagon-like peptide 1 receptor (Homo sapiens) (UniProt P43220); assay: qHTS of GLP-1 Receptor Agonists: LOPAC Validation (AID 624148);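 note: higher luminescence signal means agonism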
In short: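 HEK293 cells stably co-expressing GLP-1R and a cAMP-responsive luciferase reporter, plated 12 hours before compound, then incubated 4-6 hr at 37 deg C. Luminescence read 12 min after detection reagent.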

Glucagon-like peptide 1 receptor (Homo sapiens), sequence (P43220 whole entry, looked up): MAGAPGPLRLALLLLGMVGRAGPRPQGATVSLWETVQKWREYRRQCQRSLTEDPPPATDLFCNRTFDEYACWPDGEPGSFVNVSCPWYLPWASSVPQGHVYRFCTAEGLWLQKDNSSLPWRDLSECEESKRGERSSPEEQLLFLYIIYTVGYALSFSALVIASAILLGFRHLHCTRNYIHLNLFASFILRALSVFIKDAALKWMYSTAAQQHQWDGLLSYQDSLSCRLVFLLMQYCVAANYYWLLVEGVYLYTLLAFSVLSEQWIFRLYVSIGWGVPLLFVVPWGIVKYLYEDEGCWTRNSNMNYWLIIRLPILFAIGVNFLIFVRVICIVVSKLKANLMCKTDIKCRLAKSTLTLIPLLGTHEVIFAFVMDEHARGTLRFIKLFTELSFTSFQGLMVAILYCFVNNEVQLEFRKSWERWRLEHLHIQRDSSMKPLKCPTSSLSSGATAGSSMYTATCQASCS

Structure (SMILES) | Potency [1] | outcome [2] | Potency [3] | Potency [4] | outcome [5] | Potency [6]
CC(CCc1ccc(O)cc1)NCCc1ccc(O)c(O)c1 (stereo not drawn) | inactive | inactive | 3.26 µM (active) |  |  | 
CN(C)CCC=C1c2ccccc2C=Cc2ccccc21 | inactive | inactive | inactive |  |  | 
NC12CC3CC(CC(C3)C1)C2 | inactive | inactive | inactive |  |  | 
COc1ccc2c(c1)c(CC(=O)O)c(C)n2C(=O)c1ccc(Cl)cc1 | inactive | inactive | inactive |  |  | 
O=c1c(O)c(-c2ccc(O)c(O)c2)oc2cc(O)cc(O)c12 | inactive |  |  | inactive | inactive | 
CS(=O)(=O)Nc1ccc([N+](=O)[O-])cc1Oc1ccccc1 |  | inactive | inactive |  |  | inactive
